# From PubChem BioAssay AID720513 (Broad Institute, 2013)
# About 480 (23%) of roughly 2,100 compounds were called active. About 5% were inconclusive and are not listed. Only a sample is shown. Potency and affinity values are given separately. A number with no mark means an inactive call.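 How the source made its calls: active means fitted curve reaches 40% activation at or below the top valid concentration, in every replicate test; inconclusive means replicate tests disagree on the call; inactive means the rest, including activity in the opposite direction.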
# Test: activators raising PGC1a acetylation in cells, dose response, cell-based, cherry-picked samples, set 6 (AID 720513);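 further: cells made to overexpress flag tagged PGC1a plus GCN5 acetyltransferase by viral infection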
# Conditions: U2OS PGC1a acetylation AlphaLISA, overnight, 0 = neutral, -100 = inhibitor control; series mostly up to 19.5 µM; activation (acetylation increase): at the top concentration
row,Structure (SMILES),activation (acetylation increase)
1,COc1ccc(C2c3c(-c4ccccc4O)n[nH]c3C(=O)N2CCc2ccc(OC)c(OC)c2)cc1 (stereo not given),4.33%
2,C#CCN(C[C@@H]1[C@@H](OC(=O)NCc2ccccc2F)[C@@H](OC(=O)NCc2ccccc2F)Cn2c(=O)ccc(=O)n21)S(=O)(=O)c1ccc(C)cc1,-98.8%
3,COc1ccc2c(c1)c(CC(=O)OCC(N)=O)c(C)n2C(=O)c1ccc(Cl)cc1,31.9%
4,COc1ccc([N+](=O)[O-])c(S(=O)(=O)c2ccc(Cl)cc2)n1,-85.4%
5,C[C@H](NC(=O)C[C@H]1C[C@@H]2c3cc(NC(=O)Nc4ccc(C(F)(F)F)cc4)ccc3O[C@@H]2[C@@H](CO)O1)c1ccccc1,-4.02%
6,CN(C)C(=O)C[C@H]1C[C@@H]2c3cc(NC(=O)C4CCOCC4)ccc3O[C@@H]2[C@H](CO)O1,30.3%
7,N#Cc1cccc(C#N)c1NCC1CCCO1 (stereo not given),13.6%
8,COCC#Cc1cnc2c(c1)C(=O)N([C@H](C)CO)C[C@@H](C)[C@@H](CN(C)C(=O)c1cccnc1)O2,4.29%
9,CC1=C(C(N)=O)C(c2ccccc2)n2nc(-c3ccncc3)nc2N1 (stereo not given),36.6%
10,CCN(CC)C(=O)c1sc(NC(=O)c2ccncc2)c(C(=O)OC)c1C,-4.98%
11,COc1ccc(OC)c(N(CC(=O)Nc2ccccc2)S(C)(=O)=O)c1,27.7%
12,CC(=O)Nc1cccc(OCC(=O)Nc2ccccc2)c1,-3.78%
13,COc1ccc(OC)c(CN2CCN(C(=O)c3ccc(NS(=O)(=O)c4cccc([N+](=O)[O-])c4)cc3)CC2)c1,2.19%
14,CC(=O)Nc1ccc(NS(=O)(=O)c2ccc(C)cc2)cc1[N+](=O)[O-],33.2% [at 10 µM]
15,Cc1nn(CC(=O)Nc2ccc(C(C)C)cc2)c(C)c1[N+](=O)[O-],-5.82%
16,COc1ccc(NC(=O)CN(C)C(=O)c2cnc(Cl)c(Cl)c2)cc1,12.1%
17,CC(C)Cc1nnc(NC(=O)c2cc3c(s2)CCC3)s1,5.75%
18,C[C@@H]1CN([C@@H](C)CO)C(=O)c2cc(NC(=O)Nc3cccc4ccccc34)ccc2O[C@@H](C)CCCCO[C@H]1CN(C)C(=O)NC1CCCCC1,22.3%
19,N#Cc1ccc(C(c2ccc(C#N)cc2)n2cncn2)cc1,2.17%
20,N#Cc1c(C#N)c(O)c2ccccc2c1O,15%
21,OC[C@@H]1CN(Cc2ccccc2)C[C@H](n2cnc3c(NCc4ccc(F)cc4)ncnc32)O1,0.342%
22,O=C(COc1ccc(Cl)cc1Cl)NCCCN1CCOCC1,8.53%
23,COc1cc(NS(=O)(=O)c2ccc(N)cc2)nc(OC)n1,17.8%

row,Structure (SMILES),activation (acetylation increase)
1,CN(C)S(=O)(=O)c1ccc(N2CCCC2)c(C(=O)NCc2cccc(C(F)(F)F)c2)c1,4.68%
2,COc1ccc(NC(=O)N[C@@H]2CC[C@H](CCn3cc(-c4ccccc4F)nn3)O[C@H]2CO)cc1,19%
3,COc1ccccc1C1c2c(C)nn(-c3ccccc3)c2NC(=O)C1NC(=O)c1ccccc1 (stereo not given),-23.3%
4,Cn1cnnc1Sc1ccc(/C=C/C(=O)c2ccc(O)cc2)cc1[N+](=O)[O-],-94.3%
5,O=C(Nc1ccc(F)cc1)N1CCCCN2[C@H](CO)[C@H](c3ccc(C#Cc4ccccc4)cc3)[C@H]2C1,-84.6%
6,O=C(Nc1ccc(F)cc1)c1ccccc1,22.9%
7,CC(C)NC(=O)N(C)C[C@H]1OCCCC[C@@H](C)Oc2ccc(NC(=O)CCCN(C)C)cc2C(=O)N([C@@H](C)CO)C[C@@H]1C,-5%
8,C[C@@H]1CN([C@@H](C)CO)C(=O)CCCn2cc(nn2)CO[C@H]1CN(C)Cc1ccncc1,8.73% [at 21 µM]
9,CCCCN(C(=O)CCC(=O)Nc1cc(C)on1)C(C(=O)NC1CCCC1)c1ccc(OC)cc1 (stereo not given),-10.7%
10,C#CC(=O)N(c1cccc(OC)c1)C(C(=O)NC1CCCC1)c1cccs1 (stereo not given),-104%
11,CCCC(C(=O)NC(C)(C)C)N(Cc1ccc(F)cc1)C(=O)c1snc(C(N)=O)c1N (stereo not given),-19.4%
12,C#CC(=O)N(c1ccc(OC)c(OC)c1)C(C(=O)NC1CCCC1)c1cccs1 (stereo not given),-99.1%
13,COc1ccc(N2C(=O)CC2(/C=C/c2ccccc2OC)C(=O)NC2CCCC2)cc1 (stereo not given),20.7%
14,O=C(NC1CCCCC1)C(c1ccc2ncccc2c1)N(Cc1ccc2c(c1)OCO2)C(=O)c1ccc2c(c1)OCCO2 (stereo not given),9.19%
15,C#CC(=O)N(c1ccc(OC)cc1OC)C(C(=O)NC1CCCC1)c1cccs1 (stereo not given),-106%
16,CC12CC(c3ccccc3O1)N(C(=O)c1ccc(Br)o1)C(=O)N2c1ccccc1 (stereo not given),-8.31%
17,CCCOc1ccccc1-n1sc2c(c1=S)-c1cc(OC)cc3c1N(C(=O)C3=O)C2(C)C,-46.2%
18,COc1cccc(-c2nn(-c3ccccc3)cc2CN(C)C(C)c2ccncn2)c1 (stereo not given),15.7%
19,Cc1c(NC(=O)c2ccccc2NS(=O)(=O)c2ccc(Br)cc2)c(=O)n(-c2ccccc2)n1C,-8.93%
20,CCOC(=O)C1=C(NC(=O)c2ccc(Br)o2)Nc2ccccc2N=C1,31.5%
21,CCCNC(=O)N(C)C[C@H]1Oc2cc(C#CC(C)C)ccc2S(=O)(=O)N([C@@H](C)CO)C[C@H]1C,0.778%
22,CC(C)C#Cc1cnc2c(c1)C(=O)N([C@H](C)CO)C[C@H](C)[C@H](CN(C)C(=O)CN1CCOCC1)O2,23.2%
23,Cc1cc(-c2ccc(Cl)cc2)n2ncnc2n1,-15.3%

row,Structure (SMILES),activation (acetylation increase)
1,CO[C@@H]1CN(C)C(=O)c2cc(NC(C)=O)ccc2OC[C@H](C)N(C(=O)c2cccnc2)C[C@H]1C,-7.97%
2,COc1ccc(C2c3c(oc4ccccc4c3=O)C(=O)N2CCN2CCOCC2)cc1OC (stereo not given),6.79%
3,CCOc1ccc2c(c1)C(C)=CC(C)(C)N2S(=O)(=O)c1ccc(NC(C)=O)cc1,8.98%
4,Cn1cnc(S(=O)(=O)N2C[C@@H](O)COC[C@H]3O[C@H](CC(=O)NCc4cc(F)cc(F)c4)CC[C@@H]32)c1,17.1%
5,CCn1c(COc2ccc(=O)n(-c3ccccc3)n2)nnc1SCc1ccc(C)cc1,26.3%
6,CC(C)(C)Cc1nnc(NS(=O)(=O)c2ccc(F)cc2)s1,20.2%
7,O=S(=O)(Nc1nc2c(s1)CCCC2)c1ccc(F)cc1,16.7%
8,CC(C)CC#Cc1ccc2c(c1)O[C@@H](CN(C)C)[C@H](C)CN([C@@H](C)CO)S2(=O)=O,13.1%
9,Cn1ccc2cc(OCc3ccccc3)ccc21,11%
10,N=c1sccn1CC(=O)Nc1ccccc1Sc1ccccc1,-28.5%
11,Cc1cc(C)c(S(=O)(=O)N2CC=C(c3ccccc3)CC2)c(C)c1,36.4%
12,COC(=O)c1c(C)oc(C)c1S(=O)(=O)Nc1ccccc1,-8.61%
13,CCCCCCNC(=O)c1ncn[nH]1,-9.03%
14,O=C(N[C@@H]1CC[C@@H](CCNS(=O)(=O)c2ccccc2Cl)O[C@@H]1CO)c1ccc(F)cc1,2.33%
15,O=C(Nc1ccc(OC(=O)c2ccccc2)c(-c2nc3ccccc3s2)c1)c1ccccc1,8.72%
16,N=C1C(c2nc3ccccc3s2)=C(O)CN1NC(=O)c1ccc([N+](=O)[O-])cc1,31.2%
17,O=C(NCC1CCCO1)c1cc2c([nH]c3ccccc32)c(-c2cccc(Cl)c2)n1 (stereo not given),40%
18,CNC[C@@H]1OCCCC[C@@H](C)Oc2ccc(NS(=O)(=O)c3ccc(C)cc3)cc2C(=O)N([C@H](C)CO)C[C@@H]1C,15.5%
19,COc1cc(Cl)c(S(=O)(=O)N2CC(C)OC(C)C2)cc1Cl (stereo not given),26.5%
20,O=C(OCc1nc(-c2ccccc2)oc1COC(=O)c1ccco1)c1ccco1,-3.75%
21,COc1ccc(N(CC(=O)Nc2ccccc2Cl)S(=O)(=O)c2ccc(C)cc2)cc1OC,7.4%
22,Cc1cc(Cl)ccc1OCC(=O)Nc1cccc(S(=O)(=O)NC2=NCCCCC2)c1,7.74%
23,N#CC1=C(N)Oc2c(ccc3ccccc23)C1c1ccsc1 (stereo not given),-48.4%

row,Structure (SMILES),activation (acetylation increase)
1,C[C@H]1CN([C@@H](C)CO)C(=O)c2cc(C#Cc3ccccc3)cnc2O[C@@H]1CN(C)C(=O)c1ccccc1F,-9.97%
2,c1cncc(CNc2ncnc3ccc(-c4ccoc4)cc23)c1,11.1%
3,COC(=O)c1cc(CN2C(=O)c3ccccc3C2=O)c(O)c([N+](=O)[O-])c1,36.6%
4,O=C(Nc1nc(-c2ccccn2)cs1)c1ccccc1-n1cnnn1,10.9%
5,O=C(c1ccc(CN2CCOCC2)cc1)N1CCN(Cc2ccccc2)CC1,10.3%
6,O=C(Nc1ccccc1N1CCOCC1)C1(c2ccc(Cl)cc2)CCC1,19.7%
7,C#CCN1C(=O)C(O)(CC(=O)c2ccc(OC)c(OC)c2)c2ccccc21 (stereo not given),7.98%
8,CC(C)C#Cc1cnc2c(c1)C(=O)N([C@H](C)CO)C[C@H](C)[C@H](CN(C)C(=O)c1ccccn1)O2,3.01%
9,CCOc1ccc(N2CC(C(=O)Nc3ccc(S(=O)(=O)NCC4CCCO4)cc3)CC2=O)cc1 (stereo not given),17.9%
10,O=C(c1cccc(N2C(=O)C3C4C=CC(C4)C3C2=O)c1)N1CCCc2ccccc21 (stereo not given),8.25%
11,COc1ccc(F)cc1CN1CCN(CC(=O)N2CCc3ccccc32)CC1,-12.8%
12,C[C@H](CO)N1C[C@H](C)[C@@H](CN(C)C(=O)Nc2ccc(-c3cccs3)cc2)OCc2cnnn2CCCC1=O,-3.11%
13,CCCc1cn(CC[C@@H]2CC[C@H](NC(=O)Nc3ccc4c(c3)OCO4)[C@@H](CO)O2)nn1,-8.84%
14,O=c1c2cn(Cc3ccc(F)cc3)c3ccc(F)cc3c-2nn1Cc1ccc(F)cc1,3.94%
15,FC(F)(F)c1ccc(Cl)c(-n2c(-c3cc(-c4ccco4)[nH]n3)n[nH]c2=S)c1,-12.5%
16,C[C@H](CO)N1C[C@H](C)[C@H](CN(C)Cc2ccncc2)OCc2cn(nn2)CCCC1=O,25.1% [at 21 µM]
17,COCC(=O)N1C[C@@H](C)[C@@H](OC)CN(C)C(=O)c2ccc(NC(=O)c3cnccn3)cc2OC[C@@H]1C,-10.3%
18,CC(=O)n1nc2nc(C)cc(C)c2c1N,-25.1%
19,CCS(=O)(=O)Nc1ccc2c(c1)C(=O)N(C)C[C@@H](OC)[C@H](C)CN(Cc1ccccn1)[C@@H](C)CO2,-1.3%
20,O=C(COC(=O)Cc1ccc(S(=O)(=O)N2CCOCC2)s1)NCCc1ccccc1,-11.5%
21,O=C(O)C1CCCN1S(=O)(=O)c1cc(Cl)ccc1Cl (stereo not given),6.52%
